# Legend:
# Assay in all cases: pooled miR-30 sensor sort-seq; sequence = guide strand
# Details in all cases: shRNA
# RAB11A = molecular target: RAB11A
# RAD9A = molecular target: RAD9A
# RASSF5 = molecular target: RASSF5
# RASSF3 = molecular target: RASSF3
# Note: reference of the scale not given here.
sequence,measurement,setting,value
TTGCTTCTGAGAAACAATGCGG,sensor-assay potency score (higher = more potent),RAB11A,-0.544
TTTTTCCACCGTCTTCTCCAGC,sensor-assay potency score (higher = more potent),RAD9A,-1.2
TTGTCCACAACCATGAACTTCT,sensor-assay potency score (higher = more potent),RASSF5,0.0348
TTCTCTCGCGTGTTGTAGCTGT,sensor-assay potency score (higher = more potent),RASSF5,0.0292
TTAAAAAGTGCAAACTTCTGGG,sensor-assay potency score (higher = more potent),RASSF5,0.479
TTTGCTGAGGTAACTGTGGGTT,sensor-assay potency score (higher = more potent),RASSF3,0.0248

# — the OligoGym collection
